For 38 compounds, Potency results are on record in PubChem BioAssay AID1745850 (National Center for Advancing Translational Sciences (NCATS), 2022).

The structures appear in SMILES notation. Among all 2,100 compounds or so, about 260 (12%) were called active. Inconclusive results (about 58%) are left out. The call rests on the fitted dose curve; in most records, active means well fitted cell-killing curve with a large enough effect; inconclusive means small, poorly fitted or top-dose-only effect, or effect the other way; inactive means flat fitted curve, though single readings scatter. The list shows a part of the results. A call without a number means that no potency is given here.
Potency means the concentration at half of the fitted maximal effect.

The nature of this experiment: Viability Counterscreen for Confirmatory qHTS for Inhibitors of ATXN expression. Further: nearly all actives have a fitted effect of over 50% in size. The following applies: HEK-293 ATXN2-luc cells viability, CellTiter-Fluor, 24 h. The text has this: PI: Daniel Scoles Ph.D. University of Utah School of Medicine, Salt Lake City, Utah MLPCN Grant: NS073009 Spinocerebellar ataxia type 2 (SCA2) is a multisystem neurodegenerative disease caused by a dominantly acting mutation leading to expansion of a polyQ domain in the ataxin-2 protein (ATXN2). SCA2 patients develop progressive ataxia and later lose function in other neuronal systems. Prominent parkinsonian signs develop in some patients. Like many neurodegenerative disorders, no symptomatic or disease-modifying treatments are known. The primary objective of the proposed research is to identify compounds inhibiting ATXN2 expression and to test them for efficacy in SCA2 mouse models. We have developed a cell-based assay paired with an in vivo mouse model using identical luciferase expression constructs. This approach takes advantage of an ATXN2-luciferase transgene, with the luciferase gene flanked by the upstream and downstream portions of the ATXN2 gene. Here we describe a 5-7 dose quantitative high thoroughput screen (qHTS) for compounds lowering ATXN2 expression. We screened the NIH Molecular Libraries Small Molecule Repository (MLSMR) and NCGC's mechanistically annotated (MIPE) and drug repurposing (NPC) collections of compounds for lowering expression of an ATXN2-luciferase reporter in HEK-293 cells. The assay is a multiplexed cell viability assay to ensure target reduction in the absence of cytotoxicity. Secondary qHTS assays included a CMV-luciferase reporter expressed in HEK-293 cells as well as a biochemical assay using recombinant luciferase to detect inhibitors of the reporter enzyme. Compounds that inhibit ATXN2 expression but is not cytotoxic were selected for confirmatory and secondary screens.
PROTOCOL TABLE (as described by Inglese J, Shamu CE and Guy RK. 2007) SEQUENCE No. (e.g., 1, 2, 3, etc.); […] (e.g., Cells, Incubation, Reagent, etc.); VALUE; DESCRIPTION. 1; Cells; 4 uL; white, solid bottom, 1536-well Greiner assay plate. 2; Incubation; 2 hr; 37 degree C in 5% humidified CO2. 3; Compounds; 23 nL; Kalypsis pintool (Wako USA) equipped with a 1536-well pin head. 4; Incubation; 24 hr; 37 degree C in 5% humidified CO2. 5; Reagent; 1 uL; Gly-Phe-7-Amino-4-trifluoromethylcoumarin. 6; Incubation; 30 min; 37 degree C in 5% humidified CO2. 7; Detection; Fluorescence; ViewLux plate reader (PerkinElmer). 8; Reagent; 3 uL; SteadyGlo luciferase solution (Promega). 9; Incubation; 5 min; room temperature. 10; Detection; Luminescence; ViewLux plate reader (PerkinElmer). NOTES (numbers refer to Sequence numbers above) 1. S2 cells expressing ATXN2-luciferase reporter were suspended in phenol-red free DMEM and dispensed in assay plates using a Multidrop Combi dispenser (Thermo Fisher Scientific). Wells containing medium only were plated on each plate, and values were used to normalize (100% inhibition) in the luciferase and CellTiter-Fluor assays. 2. Assay plates were incubated. Evaporation was prevented by covering assay plates with metal lids containing holes to allow gas diffusion. 3. Compounds were added in a dose response manner with the final concentrations of 57, 11.4, 2.28, 0.46, 0.091, 0.018, 0.0037 uM. Vehicle-only plates, with DMSO being pin-transferred to columns 5-48, were inserted uniformly at the beginning and the end of each library to monitor and record any shifts in assay performance. 5. 125 uM Gly-Phe-7-Amino-4-trifluoromethylcoumarin (MP Biomedicals) working concentration was used at a final concentration of 25 uM. 7. To assess cell viability; the assay plates were read using the ViewLux high-throughput CCD imager (PerkinElmer), wherein single end-point fluorescence measurement was acquired (excitation 405/10; emission 540/25 nm). 8. Detection reagent SteadyGlo Luciferase (Promega) was added to the assay plate. 10. Luminescence is then measured on the ViewLux imager equipped with a clear emission filter using a 2 sec exposure. […]
A general note: The purpose of a counterscreen is to sort out artefacts and off-target activity.
For the compound `CSCCC(c1nnnn1-c1c(C)cccc1C)N1CCC2(CC1)C(=O)NCN2c1ccccc1` (stereo not drawn), the Potency was 31.6 µM (active). To `Cc1cccc(C)c1-n1nnnc1C(c1cc2ccccc2o1)N1CCC(n2c(=O)[nH]c3ccccc32)CC1` (stereo not drawn) belongs 8.91 µM (active).

As to `COC(=O)C(O)(c1ccc(NC(=S)NC(=O)c2ccc(Cl)cc2Cl)c(C)c1)C(F)(F)F` (stereo not drawn), the Potency result was “inactive”. As to `CC[C@@]1(O)C(=O)OCc2c1cc1n(c2=O)Cc2cc3c(NC(=O)CN)cccc3nc2-1`, the Potency entry was “inactive”. To `CN1C2CCC1/C(=C/c1ccccn1)C(=O)/C2=C\c1ccccn1` belongs 1.26 µM (active); to `CCOC(=O)c1c(N)n(CCN2CCCCC2)c2nc3ccccc3nc12`, “inactive”; to `C1=NCCc2c1[nH]c1ccccc21`, “inactive”.

On to `C#CCCC[C@@H]1OC(=O)CNC(=O)C([C@@H](C)CC)NC(=O)[C@@H]2CCCN2C(=O)C([C@@H](C)CC)OC(=O)[C@H](Cc2ccccc2)N(C)C(=O)[C@H](C(C)C)NC(=O)C1(C)C` (stereo partly drawn), for which the Potency was 22.4 µM (active). As to `N#Cc1c(Br)n(C2OC(CO)C(O)C2O)c2ncnc(N)c12` (stereo not drawn), the Potency entry is “inactive”. To `NC(Cc1ccc(Cl)cc1)c1csc(Nc2ccccn2)n1` (stereo not drawn) belongs 25.1 µM (active); to `COC1C(O)C(C)OC(OC2C(Oc3cccc4c(O)c5c(=O)oc6ccc(C)c7c(=O)oc(c34)c5c67)OC(C)C(O)C2O)C1O` (stereo not drawn), “inactive”; to `O=[N+]([O-])c1oc2ccc3ccccc3c2c1CCO`, 28.2 µM (active). To `CCC(C)N1C(=O)/C(=C\c2cnc(N(C)C)nc2)C(=O)NC1=S` (stereo not drawn) belongs “inactive”; to `O=c1[nH]c2ccccc2n1C1CCN(C(CCc2ccccc2)c2nnnn2C2CCCC2)CC1` (stereo not drawn), 22.4 µM (active); to `Cc1ccc(/C=C2\C(=O)NC(=S)N(c3ccccc3F)C2=O)s1`, 8.91 µM (active). To `O=C1NC(=O)N(CCc2ccc(F)cc2)C(=O)/C1=C/C=C/c1ccccc1` belongs 11.2 µM (active); to `CCn1c(O)c(/C=N/NC(=O)c2ccccc2)c(=O)n(CC)c1=S`, “inactive”; to `O=C(NN=Cc1ccc(N(CCCl)CCCl)cc1)c1cc(=O)[nH]c(=O)[nH]1`, “inactive”. For `Cc1c2ccncc2c(C)c2c1[nH]c1ccccc12`, the Potency was 22.4 µM (active). To `CCOC(=O)[C@]12Cc3ccsc3[C@H]1N(Cc1ccccc1)C(=O)c1ccccc12` belongs “inactive”; to `COc1ccc(N=Cc2c(O)n(-c3ccc(C)cc3)c(=O)[nH]c2=O)cc1`, “inactive”. The value for `Cc1cccc(-n2c(/C=C/c3ccc([N+](=O)[O-])o3)nc3ccccc3c2=O)c1` was 7.08 µM (active); that for `CCCCCCC(=O)N/N=C/c1c(O)n(CCCC)c(=S)[nH]c1=O` was “inactive”.

In the case of `COC(=O)c1nc(-c2ccc3c(n2)C(=O)C(N)=C(OC)C3=O)c(N)c(-c2ccc(OC)c(OC)c2O)c1C`, the Potency is 15.8 µM (active). To `N#Cc1cn(C2OC(CO)C(O)C2O)c2ncnc(N)c12` (stereo not drawn) belongs “inactive”; to `C=CCCC[C@@H]1OC(=O)CNC(=O)C([C@@H](C)CC)NC(=O)[C@@H]2CCCN2C(=O)C([C@@H](C)CC)OC(=O)[C@H](Cc2ccccc2)N(C)C(=O)[C@H](C(C)C)NC(=O)C1(C)C` (stereo partly drawn), 3.16 µM (active). To `CCCCCn1c(=O)c(C(=O)NCc2ccccn2)c(O)c2ccccc21` belongs “inactive”. As to `c1ccc2sc(N3CCNCC3)nc2c1`, the Potency result is “inactive”.

On to `CC(=NCCc1c[nH]c2ccccc12)c1c(O)n(Cc2ccccc2)c(=O)[nH]c1=O`, for which the Potency result is “inactive”. In the case of `CCC1(OC(=O)CN)C(=O)OCc2c1cc1n(c2=O)Cc2cc3ccccc3nc2-1` (stereo not drawn), the Potency entry is “inactive”. Consider `COc1cccc2c1C(=O)c1c(O)c3c(c(O)c1C2=O)CC(O)(C(C)=NO)CC3OC1CC(N)C(O)C(C)O1` (stereo not drawn), for which the Potency is 17.8 µM (active). The value for `C[C@]12CC[C@H](O)C[C@H]1CC[C@@H]1C2CC[C@]2(C)[C@@H](C3=CC(=O)OC3)[C@@H](O)C[C@]12O` (stereo partly drawn) was “inactive”; that for `CC(=O)OC1(C)CC(C)C(=O)C(C(O)CC2CC(=O)NC(=O)C2)C1` (stereo not drawn) was “inactive”.

As to `O=C(Nc1ccc(OC(=O)N2CCCCC2)cc1)N1CCOCC1`, the Potency entry was “inactive”. The value for `CCCCCn1c(NC(=O)c2ccco2)c(C(=O)OCC)c2nc3ccccc3nc21` was 28.2 µM (active). The value for `CC(C)CCNC(=O)c1c(N)n(Cc2ccc3c(c2)OCO3)c2nc3ccccc3nc12` was “inactive”.

Turning to `CC(C)(C)n1nnnc1C(CCc1ccccc1)N1CCC(n2c(=O)[nH]c3ccccc32)CC1` (stereo not drawn), the Potency is 22.4 µM (active).

In the case of `COc1ccc(CCNCc2ccc(F)cc2)cc1OC`, the Potency entry is “inactive”.
